Test results from PubChem BioAssay AID463173 (ICCB-Longwood Screening Facility, Harvard Medical School, 2010).
Out of some 52,000 compounds screened, about 4,300 (8.3%) were called active. This is one part of a sample in which actives are shown more often than they occur. Cut-off read from the data, not from the text of the source: active = survival mostly below about 52% (no sharp cut-off); inactive = mostly above about 56%.

Each molecule was assayed on DeltatarO mutant (assay: S. aureus survival, RN4220 and DeltatarO strains – OD600, teichoic acid synthesis inhibitors, primary screen (AID 463173)). Conditions: S. aureus RN4220 wild type/DeltatarO growth, OD600, 18 h, hits give low values, screened at 18.75 µg/mL (by protocol).

Compound | survival
COc1ccc(N2CCN(CC(O)COc3ccccc3C(C)(C)C)CC2)cc1 (stereo not given) | -8% (active)
COc1ccc(-c2noc(CC(=O)N(C)c3cc(Cl)c(OC)cc3OC)n2)cc1 | 82% (inactive)
Nc1nc(N)c(S(=O)(=O)c2ccccc2)c(Nc2ccccc2)n1 | 69% (inactive)
Cc1cccc(N(C)S(=O)(=O)c2nnc(NC(=O)C(C)Oc3ccccc3)s2)c1 (stereo not given) | 54% (inactive)
Cc1cccc(CNC(=O)c2ccc(Cn3c(=O)c4cccn4c4cccnc43)cc2)c1 | 48% (active)
CCCCN(CCCC)CC(O)Cn1cc(/C=C/C(=O)c2ccccc2)c2ccccc21 (stereo not given) | 5% (active)
Cc1cccc(N2CCN(C(=O)Cn3ncc4c3-c3ccccc3OC4)CC2)c1C | 77% (inactive)
Cn1c(=O)c2cc(C(=O)NCCCN3CCN(c4cccc(Cl)c4)CC3)sc2c2ccccc21 | 48% (inactive)
CCOC(=O)c1ccc(N2C(=O)c3n[nH]c(-c4ccco4)c3C2c2cccc(F)c2)cc1 (stereo not given) | 12% (active)
Cc1ccc2cccc(NC(=O)c3cccc4c(Br)cccc34)c2n1 | 134% (inactive)
Cc1cc(C)cc(NC(=O)CCCc2nc(-c3ccccc3Cl)no2)c1 | 89% (inactive)
Cc1cc(C)c2oc(-c3cccc(NC(=O)COc4ccccc4Cl)c3C)nc2c1 | 42% (active)
COC(=O)c1cc2sc(C)cc2n1CC(=O)Nc1ccc(C)c(C)c1 | 64% (inactive)
COc1ccc(-c2nsc(NC(=O)COc3ccc(C)c(C)c3)n2)cc1 | 65% (inactive)
Cc1nnc(NC(=O)c2ccccc2)s1 | 71% (inactive)
Cc1cccc(C)c1OCCCCn1c(C2CC(=O)N(c3ccc(F)cc3)C2)nc2ccccc21 (stereo not given) | 77% (inactive)
COc1cccc(-n2c(=O)c3c(C)c(C)sc3n(CC(=O)NCc3ccccc3)c2=O)c1 | 102% (inactive)
CCN(C(=O)CSc1nc2ccccc2[nH]1)c1ccccc1 | 85% (inactive)
CC(C)CN(CCNC(=O)c1cc(=O)[nH]c2ccc(S(=O)(=O)N3CCCCCC3)cc12)CC(C)C | 86% (inactive)
CCc1ccccc1NC(=O)CC(c1ccc(F)cc1)N1Cc2ccccc2C1=O (stereo not given) | 117% (inactive)
CCc1ccc(NS(=O)(=O)c2ccc3[nH]cc(C(=O)NCCc4ccccc4)c(=O)c3c2)cc1 | 87% (inactive)
CCOc1ccc(Nc2nc3c(S(=O)(=O)c4ccc(CC)cc4)nnn3c3ccc(Cl)cc23)cc1 | 104% (inactive)
COc1cccc2cc(-c3nc(-c4cccs4)no3)c(=O)oc12 | 67% (inactive)

Compound | survival
Cc1cccc(NC(=O)CCn2cnnn2)c1 | 79% (inactive)
CC1CCc2c(sc3nc(-c4cc5ccccc5oc4=O)nc(Cl)c23)C1 (stereo not given) | 61% (inactive)
CN1CCc2c(sc(NC(=O)CSc3ccccc3)c2-c2nc3ccccc3s2)C1 | 73% (inactive)
COc1ccc(-n2nc3cc(C)c(NC(=O)c4ccc(C)cc4C)cc3n2)cc1Cl | 83% (inactive)
COc1ccc(OC)c(CNC(=O)CN2N=C(c3ccc(Cl)cc3)CCC2=O)c1 | 96% (inactive)
O=C(Nc1ccc(N2CCC(N3CCCCC3)CC2)c(C(=O)O)c1)c1ccc(Br)cc1 | 101% (inactive)
O=C(Cn1cccc1C(=O)c1ccccc1)NCc1ccc(Cl)cc1 | 98% (inactive)
COc1ccc(OC(=O)c2ccc3snnc3c2)cc1 | 86% (inactive)
CC(=O)N1CCc2cc(Br)cc(S(=O)(=O)CCC(=O)NCCc3ccc(Cl)cc3)c21 | 44% (active)
Cc1cc(-c2ccccc2)n2nc(-c3ccccc3)cc2n1 | -3% (active)
CCOc1ccc(CNC(=O)c2ccc3c(c2)nc2n3CCOC2)cc1 | 90% (inactive)
CCCNC(=O)c1c(O)c2ccccc2n(C)c1=O | 93% (inactive)
Cc1ccc2nc(-c3ccc(Cl)cc3)cc(C(=O)OCC(=O)c3ccccc3)c2c1 | 58% (inactive)
CCOC(=O)CNc1nnc(SCC(=O)OCC)[nH]c1=O | 71% (inactive)
Cc1oc2c(cc(NS(=O)(=O)c3ccc(C(C)C)cc3)c3ccccc32)c1C(=O)OCc1ccccc1 | 81% (inactive)
Cc1cc(C)n2nc(-c3ccccc3)cc2n1 | 97% (inactive)
CCCNC(=O)N1c2ccc(F)cc2CCC1C (stereo not given) | 87% (inactive)
COc1cc2c(C(=O)N3CCN(c4cc(Cl)ccc4C)CC3)cn(CC(C)C)c(=O)c2cc1OC | 40% (active)
COc1ccc(Nc2cc(C)c3cc(NC(=O)COc4cccc(C)c4)ccc3n2)cc1 | 102% (inactive)
CC(=O)Nc1ccc(NC(=O)c2cc3c(=O)n(Cc4cccnc4)ccc3nc2C)cc1 | 57% (inactive)
COc1cccc(NC(=O)CC(C)S(=O)(=O)c2ccc3c(c2)NC(=O)CO3)c1 (stereo not given) | 115% (inactive)
Cc1nc(-c2ccccc2)sc1CCNC(=O)C(=O)Nc1ccc(F)c(Cl)c1 | 6% (active)
COc1ccc(NC(=O)CSc2nc(-c3ccccc3)cc(-c3cc(OC)c(OC)c(OC)c3)c2C#N)c(OC)c1 | 54% (inactive)

Compound | survival
O=C(CCS(=O)(=O)c1cccc2nonc12)Nc1cccc(F)c1 | 67% (inactive)
COc1ccc(-c2c(C)c3cc(OC(=O)N4CCOCC4)ccc3oc2=O)cc1 | 79% (inactive)
CC(=O)c1ccc(NC(=O)CCCSc2nc(-c3ccco3)cc(C(F)(F)F)n2)cc1 | 98% (inactive)
O=C(NCc1ccccc1)C1CCN(S(=O)(=O)Cc2ccccc2)CC1 | 98% (inactive)
COc1ccc(/C=C/c2nc3ccccc3c(=O)n2-c2cccc(C(F)(F)F)c2)cc1 | 91% (inactive)
CCC(=O)N1CCc2cc(Br)cc(S(=O)(=O)CCC(=O)N(C)c3cccc(C)c3)c21 | 62% (inactive)
CCN(CC)c1ccc2cc(C(=O)Nc3ccc(NC(C)=O)cc3)c(=O)oc2c1 | 94% (inactive)
C=CCNC(=O)CN1CCC(n2c(C)nc3cc(C(F)(F)F)ccc32)CC1 | 95% (inactive)
CCOC(=O)c1[nH]c2c(c1Cc1ccccc1C)C(=O)CC(c1cc(OC)ccc1OC)C2 (stereo not given) | 82% (inactive)
COc1cc(C2c3c(-c4ccccc4O)n[nH]c3C(=O)N2Cc2ccncc2)cc(OC)c1OC (stereo not given) | 82% (inactive)
COc1ccc(CNC(=O)c2ccc3c(c2)N(Cc2c(F)cccc2Cl)C(=O)CS3)cc1 | 124% (inactive)
Cc1ccc(C2Nc3cc(C)c(C)cc3-n3c(-c4ccccc4)c4c(=O)n(C)c(=O)n(C)c4c32)o1 (stereo not given) | 68% (inactive)
CCc1cccc(C)c1NS(=O)(=O)c1ccc2c(c1)CC(C)N2C(=O)C1CC1 (stereo not given) | 88% (inactive)
COc1ccc(-c2cc(C(F)(F)F)nc(-n3nc(C(F)(F)F)cc3C)n2)cc1 | 16% (active)
CCc1ccc(OC(=O)c2sc3ncn(Cc4cccc(F)c4)c(=O)c3c2C)cc1 | 115% (inactive)
COc1cc(NC(=O)C2CCN(S(=O)(=O)c3ccc4c(c3)oc(=O)n4C)CC2)cc(OC)c1 | 102% (inactive)
Cc1ccc(NC(=O)Nc2ccc3nc(N4CCN(C)CC4)cc(C)c3c2)cc1C | 101% (inactive)
COC(=O)NCc1c(C)nn(-c2ccccc2)c1-n1cccc1 | 96% (inactive)
CCOC(=O)c1c(C)[nH]c(C)c1S(=O)(=O)N1CCC(C(=O)Nc2ccc(C)c(N(C)C)c2)CC1 | 84% (inactive)
COc1cccc(NC(=O)c2oc3ccccc3c2NC(=O)c2ccccc2C)c1 | 43% (active)
CCCOc1ccccc1C1Oc2nc(SC)nnc2-c2ccccc2N1C(C)=O (stereo not given) | 82% (inactive)
CCN(CC)S(=O)(=O)c1nnc(NC(=O)COc2ccc(Cl)cc2)s1 | 87% (inactive)
O=C(O)c1ccc(C2Nc3ccccc3-c3nnc(SCc4ccc(Cl)cc4)nc3O2)cc1 (stereo not given) | 85% (inactive)

Compound | survival
O=C(CSc1nc2ccncc2[nH]1)Nc1ccccc1C(F)(F)F | 87% (inactive)
COc1ccc(Cl)cc1N(C)C(=O)c1ccc2c(=O)n3c(nc2c1)CCCCC3 | 76% (inactive)
CCOc1ccc(-n2nc3ccc(NC(=O)c4ccc(-c5cccc(Cl)c5)o4)cc3n2)cc1 | 45% (active)
COc1ccc(CNC(=O)Cn2ccc3cc(S(=O)(=O)N4CCCCC4)ccc32)c(OC)c1 | 72% (inactive)
Nc1nn(-c2ccccc2)nc1C(=O)OCc1ccccc1Br | 11% (active)
CC(=O)c1c(C)n(-c2cccc(Cl)c2)c2ccc(OC(=O)c3ccccc3)cc12 | 77% (inactive)
Cc1ccccc1OCc1ccc(-c2nc(C#N)c(NCc3cccnc3)o2)o1 | 43% (active)
Cc1cc(NS(=O)(=O)c2ccc(NC(=O)COc3c(C)cc(Br)cc3C)cc2)no1 | 110% (inactive)
O=C1c2ccccc2-c2nc3ccccc3c(=O)n21 | 106% (inactive)
O=C(NCC12CC3CC(CC(C3)C1)C2)c1cc2nc(-c3ccccc3)cc(C(F)(F)F)n2n1 | -4% (active)
Cn1c(=O)c2c(c3ccccc31)OC(=O)CC2c1ccc(C(F)(F)F)cc1 (stereo not given) | 61% (inactive)
COCc1cc(C)nc2sc3c(c12)NC(c1ccc(O)cc1)N(c1ccc(OC)cc1)C3=O (stereo not given) | 76% (inactive)
Cc1ccc(CSc2nnc(-n3c(=O)c(C#N)cc4c(=O)n5cccc(C)c5nc43)s2)cc1 | 101% (inactive)
Brc1ccc(-c2cn3cc(Cc4ccccc4)sc3n2)cc1 | 64% (inactive)
COc1ccc(-c2onc(C)c2C)cc1S(=O)(=O)NCc1ccc(C)o1 | 89% (inactive)
COc1ccc(NC(=O)c2nc(S(=O)(=O)Cc3ccc(C)cc3)ncc2Cl)cc1 | 32% (active)
O=C(Nc1ccc(C(=O)OCc2cc(=O)n3c4c(sc3n2)CCCC4)cc1)c1ccc(F)cc1 | 101% (inactive)
COC(=O)c1ccc(C2c3c(-c4ccccc4O)n[nH]c3C(=O)N2Cc2ccncc2)cc1 (stereo not given) | 90% (inactive)
CCCN1C(C(=O)c2ccccc2)=C(OC(=O)c2ccc(F)cc2)c2ccccc2S1(=O)=O | 31% (active)
Cc1ccc(CSc2oc(-c3ccco3)nc2S(=O)(=O)c2ccc(Cl)cc2)cc1 | 63% (inactive)
N#Cc1cn(-c2ccccc2)nc1-c1cccnc1 | 73% (inactive)
